In PubChem BioAssay (NCI) one finds growth data, which are given here for 14 compounds.

Test systems include HCT-15 colon; HT29 colon; SNB-75 CNS; SNB-19 CNS; U251 CNS; PC-3 prostate; SK-MEL-5 melanoma; UACC-62 melanoma; LOX IMVI melanoma; SK-MEL-28 melanoma.
What all share (assay): NCI-60 one-dose screen, 48 h (100 = growth as untreated, 0 = no growth, -100 = all killed)
Common to all, as to details: 10 µM unless noted

The panel holds about 83,000 compounds, 20% with a hit somewhere; the sample as a whole holds those more often.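 48-hour exposure, single concentration, 96-well plates; percent growth endpoint where 0 means no net growth. Active: below 10.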 Values without a mark were called inactive. The source made the active and inactive calls.

For the compound `Oc1c(C(Nc2ccccc2Br)c2ccccc2)ccc2cccnc12` (stereo not given), the growth with HCT-15 colon was 26.5%; with HT29 colon it was 24%; in the test on SNB-75 CNS, 60.4%; with SNB-19 CNS it was 31.7%; in the test with U251 CNS, 12.9%; in the test with PC-3 prostate it was 48.6%. Also, the growth is 2.41% (active) with SK-MEL-5 melanoma, -26.3% (active) with UACC-62 melanoma, 10.5% in the test with LOX IMVI melanoma and 39.2% in the test with SK-MEL-28 melanoma.
For the compound `COc1ccc(NC(=O)Cn2c(=O)sc3c(-c4ccc(Cl)cc4)cc(-c4ccc(Cl)cc4)nc32)cc1`, the growth with HCT-15 colon is 93.3%; in the test on HT29 colon it was 82.7%; in the test on SNB-75 CNS it was 89.5%; with SNB-19 CNS, 105%; in the test with U251 CNS it was 103%; in the test with PC-3 prostate, 95.4%. In addition, the growth in the test with SK-MEL-5 melanoma was 98.6%; with UACC-62 melanoma, 85.6%; in the test with LOX IMVI melanoma, 91.1%; in the test on SK-MEL-28 melanoma it was 103%.
With `O=C(/C=C/c1ccco1)c1ccccc1O`, the growth with HCT-15 colon is 93.1%; in the test with HT29 colon, 112%; in the test with SNB-75 CNS, 108%; in the test on SNB-19 CNS, 102%; in the test with U251 CNS, 109%; with PC-3 prostate it was 95.9%. Moreover, the growth in the test on SK-MEL-5 melanoma is 111%; in the test on UACC-62 melanoma, 103%; in the test on LOX IMVI melanoma, 95.2%; with SK-MEL-28 melanoma, 111%.
Regarding `CCOC(=O)Cn1c(-c2nonc2NC(=O)c2ccccc2F)nc2ccccc21`, the growth is 29.2% in the test on HCT-15 colon; 27.4% with HT29 colon; 70.1% in the test with SNB-75 CNS; 47.1% with SNB-19 CNS; 28.1% in the test on U251 CNS; 44.7% with PC-3 prostate. For the same compound, the growth in the test on SK-MEL-5 melanoma was 32.4%; in the test on UACC-62 melanoma, 42.4%; with LOX IMVI melanoma, 10.3%; in the test on SK-MEL-28 melanoma, 71.1%.
`CS(=O)(=O)c1ccc(C(=O)N2N=C(c3ccccc3)CC2c2ccc3c(c2)OCO3)cc1` (stereo not given): the growth in the test with HCT-15 colon was 85.7%; with HT29 colon it was 104%; in the test on SNB-75 CNS, 88.2%; in the test with SNB-19 CNS, 103%; in the test on U251 CNS, 91.4%; with PC-3 prostate it was 85.1%. Moreover, the growth in the test on SK-MEL-5 melanoma was 101%; with UACC-62 melanoma, 96.4%; in the test with LOX IMVI melanoma it was 95.5%; in the test on SK-MEL-28 melanoma, 106%.
Regarding `O=C1CCCN1C(O)CCN(Cc1ccccc1)Cc1ccc(Cl)cc1` (stereo not given), the growth with HCT-15 colon was 125%; in the test with HT29 colon, 98.4%; with SNB-75 CNS it was 101%; in the test on SNB-19 CNS, 104%; in the test with U251 CNS, 102%; with PC-3 prostate, 95.1%. In addition, the growth was 106% with SK-MEL-5 melanoma, 102% in the test on UACC-62 melanoma, 97.2% with LOX IMVI melanoma and 115% with SK-MEL-28 melanoma.
With `CCOC(=O)Cc1cc(Br)c(OCc2ccccc2)c(Br)c1`, the growth with HCT-15 colon was 88.7%; in the test on HT29 colon, 99%; in the test with SNB-75 CNS, 87.3%; in the test on SNB-19 CNS, 97.9%; in the test on U251 CNS, 90.2%; with PC-3 prostate it was 84.1%. Also, the growth with SK-MEL-5 melanoma was 104%; with UACC-62 melanoma, 70.8%; in the test on LOX IMVI melanoma it was 87.6%; in the test on SK-MEL-28 melanoma it was 106%.
On to `N#CCCn1cnc2c(N)ncnc21`, for which the growth in the test with HCT-15 colon is 98.3%; in the test with HT29 colon it was 101%; in the test on SNB-75 CNS it was 93.8%; in the test with SNB-19 CNS it was 99.4%; with U251 CNS it was 98.8%; in the test on PC-3 prostate, 94.2%. For the same compound, the growth is 113% with SK-MEL-5 melanoma, 96.7% in the test on UACC-62 melanoma, 97.1% with LOX IMVI melanoma and 107% in the test on SK-MEL-28 melanoma.
On to `COc1cc(/C=C\c2cc(/C=C\c3ccc(O)c(OC)c3)n(C(=O)Nc3ccc(C(F)(F)F)cc3)n2)ccc1O`, for which the growth in the test on HCT-15 colon was 25.5%; with HT29 colon it was 3.5% (active); in the test with SNB-75 CNS it was 71.8%; in the test with SNB-19 CNS, 48.7%; with U251 CNS, 9.71% (active); with PC-3 prostate, 38%. The growth was 35.4% in the test on SK-MEL-5 melanoma, 31.1% in the test with UACC-62 melanoma, 9.11% (active) with LOX IMVI melanoma and 58% with SK-MEL-28 melanoma.
As for `CC(C)CC1NC(=O)C(CC(C)C)N(CO)C1=O` (stereo not given), the growth in the test on HCT-15 colon was 103%; with HT29 colon it was 94.3%; in the test on SNB-75 CNS it was 93.4%; with SNB-19 CNS, 99.6%; in the test with U251 CNS, 111%; with PC-3 prostate it was 97.3%. The growth is 104% in the test on SK-MEL-5 melanoma, 96.9% in the test on UACC-62 melanoma, 106% in the test with LOX IMVI melanoma and 121% with SK-MEL-28 melanoma.
Turning to `CNC(=O)c1c(NC(=O)c2cccc(C(F)(F)F)c2)sc2c1CCC(=O)C2`, the growth in the test with HCT-15 colon was -37% (active); in the test with HT29 colon it was 4.59% (active); in the test on SNB-75 CNS, -7.71% (active); in the test with SNB-19 CNS, 13.8%; in the test on U251 CNS, 2.7% (active); in the test with PC-3 prostate, -46.4% (active). The growth was -68.3% (active) with SK-MEL-5 melanoma, -41.1% (active) in the test with UACC-62 melanoma, -49.6% (active) in the test on LOX IMVI melanoma and 7.1% (active) in the test on SK-MEL-28 melanoma.
For `C=CCN1C(=O)/C(=c2\sc3n(c2=O)C2C(NN=3)N(CC)C(=O)N2CC)c2ccccc21` (stereo not given), the growth in the test on HCT-15 colon is 15.7%; in the test with HT29 colon it was 6.59% (active); in the test on SNB-75 CNS it was 23.8%; in the test on SNB-19 CNS, 26.8%; with U251 CNS it was 22.8%; in the test with PC-3 prostate, 22%. Moreover, the growth is 18.5% with SK-MEL-5 melanoma, 26.1% in the test with UACC-62 melanoma, 28.9% in the test with LOX IMVI melanoma and 62.4% in the test with SK-MEL-28 melanoma.
Regarding `S=C(S)Oc1cccc2cccnc12`, the growth with HCT-15 colon was 105%; in the test on HT29 colon it was 98%; with SNB-75 CNS it was 87%; with SNB-19 CNS, 107%; with U251 CNS, 105%; in the test on PC-3 prostate, 84.7%. Also, the growth in the test with SK-MEL-5 melanoma is 110%; in the test on UACC-62 melanoma, 96.4%; in the test with LOX IMVI melanoma, 98.9%; in the test with SK-MEL-28 melanoma, 109%.
Consider `COc1cc(C2CC(c3ccc(Cl)cc3)=NN2C=O)ccc1Oc1ccnc2cc(Cl)ccc12` (stereo not given), for which the growth in the test on HCT-15 colon was 85.7%; with HT29 colon, 58%; with SNB-75 CNS, 7.19% (active); in the test on SNB-19 CNS it was 72.6%; in the test on U251 CNS it was 72.5%; with PC-3 prostate, 66.8%. The growth in the test with SK-MEL-5 melanoma is 51%; in the test with UACC-62 melanoma, 74.6%; with LOX IMVI melanoma, 74.2%; in the test with SK-MEL-28 melanoma, 74.4%.
